Drawing on PubChem BioAssay (NCI), this text covers growth for nine compounds.

Molecules are shown by their SMILES. Compounds without any hit were thinned out: in the full panel of roughly 83,000, 20% have a hit.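 How to read the values: 0–100, growth inhibition (40 = 60% inhibited); 0, no net growth; -100 to 0, cell death (-40 = 40% of starting cells died; -100 = all dead).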 Unmarked numbers belong to inactive results. The source made the active and inactive calls. Rule for the calls: active = growth percent below 10; inactive = the rest.

Among the test systems are SK-MEL-2 melanoma; EKVX NSCLC; SN12C renal; UO-31 renal; TK-10 renal; ACHN renal; CAKI-1 renal; CCRF-CEM leukemia; MOLT-4 leukemia; SR leukemia; OVCAR-5 ovarian; OVCAR-4 ovarian; SK-OV-3 ovarian; IGROV1 ovarian; OVCAR-3 ovarian; HS 578T breast; NCI/ADR-RES ovarian; A498 renal; RPMI-8226 leukemia; OVCAR-8 ovarian.
Assay in all cases: NCI-60 one-dose screen, 48 h (100 = growth as untreated, 0 = no growth, -100 = all killed)
Settings in all cases: 10 µM unless noted

Turning to `C=C1CC2(OC1=O)C(=O)Nc1ccccc12` (configuration not stated), the growth with SK-MEL-2 melanoma was 92.5%; with EKVX NSCLC it was 74.4%; with SN12C renal, 40.5%; with UO-31 renal, 19.7%; in the assay on TK-10 renal, 22.3%; with ACHN renal, 7.77% (active). Besides, the growth in the assay with CAKI-1 renal was 31.5%; in the assay on CCRF-CEM leukemia, 0.987% (active); in the assay on MOLT-4 leukemia, 18.7%; in the assay on SR leukemia, 5.16% (active); in the assay with OVCAR-5 ovarian, 66%; with OVCAR-4 ovarian, 37.3%. Further, the growth was 115% with SK-OV-3 ovarian; 63% in the assay on IGROV1 ovarian; 6.75% (active) in the assay with OVCAR-3 ovarian; 83.1% with HS 578T breast; 66.5% in the assay on NCI/ADR-RES ovarian.

In the case of `O=C1/C(=C/c2ccc(F)cc2)CN(C(=O)CCN2CCC(=NO)CC2)C/C1=C\c1ccc(F)cc1`, the growth in the assay with SK-MEL-2 melanoma was -14% (active); with EKVX NSCLC it was -21.4% (active); in the assay with SN12C renal it was -35.4% (active); in the assay on UO-31 renal, -100% (active); in the assay with TK-10 renal it was -5.74% (active); with CAKI-1 renal, -46.4% (active). In addition, the growth is 24.9% in the assay on A498 renal; -18.3% (active) in the assay on CCRF-CEM leukemia; 0.0352% (active) in the assay with MOLT-4 leukemia; 4.41% (active) with SR leukemia; -37.6% (active) in the assay with RPMI-8226 leukemia; 5.09% (active) in the assay on OVCAR-8 ovarian. The growth in the assay on OVCAR-5 ovarian is -53.9% (active); with OVCAR-4 ovarian it was -18.7% (active); in the assay with SK-OV-3 ovarian, -0.984% (active); with IGROV1 ovarian, -29.2% (active); with OVCAR-3 ovarian, -60% (active); in the assay with HS 578T breast it was 11.4%. For the same compound, the growth with NCI/ADR-RES ovarian was 12.5%.

On to `CCOC(=O)c1c2c(n3ccc(NC(=O)CCN4CCCCC4)cc13)C(=O)c1ncccc1C2=O`, for which the growth was 52.1% in the assay on SK-MEL-2 melanoma; 67.9% in the assay on EKVX NSCLC; 30.2% in the assay with SN12C renal; 10.3% in the assay on UO-31 renal; 54% with TK-10 renal; -52.5% (active) in the assay on ACHN renal. Besides, the growth was 16.9% in the assay with CAKI-1 renal; -22.9% (active) in the assay on CCRF-CEM leukemia; -25.9% (active) in the assay with MOLT-4 leukemia; -46.6% (active) in the assay with SR leukemia; -6.64% (active) with RPMI-8226 leukemia; -27% (active) in the assay with OVCAR-8 ovarian. In addition, the growth in the assay with OVCAR-5 ovarian is -58.9% (active); with OVCAR-4 ovarian, -13.5% (active); with SK-OV-3 ovarian, 26.2%; in the assay with IGROV1 ovarian, 35.1%; with OVCAR-3 ovarian, -10.9% (active); in the assay with HS 578T breast, 40.2%. Besides, the growth in the assay on NCI/ADR-RES ovarian was 36.8%.

In the case of `O=C(Nc1cccc2c1C(=O)c1cccc(Nc3cccc4c3C(=O)c3cccc(NC(=O)c5ccccc5)c3C4=O)c1C2=O)c1ccccc1`, the growth in the assay with SK-MEL-2 melanoma is 109%; in the assay on EKVX NSCLC, 125%; in the assay on UO-31 renal, 86.3%; in the assay on TK-10 renal, 108%; with ACHN renal, 104%; in the assay with CAKI-1 renal it was 99.1%. Moreover, the growth is 121% with A498 renal; 89.5% with CCRF-CEM leukemia; 104% in the assay on MOLT-4 leukemia; 101% in the assay with SR leukemia; 107% with RPMI-8226 leukemia; 96.1% in the assay with OVCAR-8 ovarian. Besides, the growth with OVCAR-4 ovarian was 118%; in the assay with SK-OV-3 ovarian, 101%; with IGROV1 ovarian it was 75.6%; in the assay with OVCAR-3 ovarian, 123%; in the assay with NCI/ADR-RES ovarian, 105%.

For the compound `COc1cc(-c2c3c(nc4c2c(C)nn4-c2ccccc2)-c2ccccc2C(=O)C3=O)cc(OC)c1OC`, the growth in the assay with SK-MEL-2 melanoma is 72.3%; with EKVX NSCLC it was 98.3%; with SN12C renal it was 90.5%; in the assay with UO-31 renal it was 73.1%; with ACHN renal, 82.3%; in the assay with CAKI-1 renal, 74.4%. Also, the growth with A498 renal is 83.7%; in the assay on CCRF-CEM leukemia it was 54.4%; in the assay with MOLT-4 leukemia, 52.5%; in the assay on RPMI-8226 leukemia, 55.2%; in the assay with OVCAR-8 ovarian it was 80.1%; with OVCAR-5 ovarian it was 103%. In addition, the growth with OVCAR-4 ovarian was 78.5%; with SK-OV-3 ovarian, 104%; in the assay on IGROV1 ovarian, 94.9%; in the assay on OVCAR-3 ovarian, -29.4% (active); in the assay on HS 578T breast, 111%.

For the compound `CCc1ccc(C(c2ccc(CC)cc2)C(Cl)(Cl)CCl)cc1`, the growth with SK-MEL-2 melanoma is 94.2%; with EKVX NSCLC, 95.8%; in the assay on UO-31 renal it was 84.1%; in the assay with TK-10 renal, 109%; with ACHN renal it was 97.6%; with CAKI-1 renal, 96.6%. The growth in the assay with A498 renal is 81.7%; in the assay with CCRF-CEM leukemia, 114%; in the assay with MOLT-4 leukemia, 84.4%; with SR leukemia, 103%; with RPMI-8226 leukemia, 93.6%; with OVCAR-8 ovarian, 110%. In addition, the growth in the assay with OVCAR-5 ovarian is 99.9%; with OVCAR-4 ovarian, 86.9%; with IGROV1 ovarian, 76.6%; with OVCAR-3 ovarian it was 86.3%; with HS 578T breast, 65.4%; in the assay with NCI/ADR-RES ovarian, 91.3%.

For `Cc1cc2c(cc1C)NC1=C(N2)OC(c2c3ccccc3cc3ccccc23)C1=O` (configuration not stated), the growth is 31% in the assay on SK-MEL-2 melanoma; 22.2% in the assay with EKVX NSCLC; 14.3% in the assay with SN12C renal; 107% in the assay on TK-10 renal; 29% in the assay with ACHN renal; 42.5% with CAKI-1 renal. Also, the growth is 142% in the assay on A498 renal; 20.5% in the assay with CCRF-CEM leukemia; 24.8% in the assay with MOLT-4 leukemia; 30.6% in the assay with RPMI-8226 leukemia; -27.4% (active) in the assay with OVCAR-8 ovarian; 13.9% in the assay with OVCAR-5 ovarian. In addition, the growth in the assay on OVCAR-4 ovarian was 75.5%; in the assay with SK-OV-3 ovarian, 52%; with IGROV1 ovarian it was 17.4%; with OVCAR-3 ovarian, 23.3%; with HS 578T breast, 32.5%; in the assay with NCI/ADR-RES ovarian, -41.7% (active).

In the case of `C=CC[N+]1(CC)CCN=C1CCCCCCCCCCCCCCCCC` (configuration not stated), the growth with SK-MEL-2 melanoma was -74% (active); in the assay with EKVX NSCLC, -75.7% (active); with UO-31 renal it was -65.5% (active); in the assay with TK-10 renal, -94.2% (active); in the assay with ACHN renal it was -86.6% (active); in the assay with A498 renal it was -15.6% (active). Moreover, the growth in the assay on CCRF-CEM leukemia is -59.4% (active); in the assay on MOLT-4 leukemia, -60% (active); with SR leukemia, -64.7% (active); with RPMI-8226 leukemia it was -54.7% (active); in the assay with OVCAR-8 ovarian, -95.2% (active); with OVCAR-5 ovarian, -97.5% (active). The growth in the assay with OVCAR-4 ovarian is -72.2% (active); with SK-OV-3 ovarian, -78.9% (active); in the assay with IGROV1 ovarian, -86% (active); in the assay on OVCAR-3 ovarian it was -94.1% (active); with HS 578T breast, -41.3% (active); in the assay with NCI/ADR-RES ovarian, -21.6% (active).

Turning to `Oc1ccccc1/C=N/Nc1ccc2ccccc2n1`, the growth is 64.5% in the assay on SK-MEL-2 melanoma; 61.8% in the assay with SN12C renal; 16.4% in the assay with UO-31 renal; 62.8% with TK-10 renal; 40.6% with ACHN renal; 15.3% with CAKI-1 renal. Further, the growth in the assay on A498 renal is 107%; in the assay on CCRF-CEM leukemia, 10.7%; with MOLT-4 leukemia it was 7.34% (active); with SR leukemia, 8.32% (active); with RPMI-8226 leukemia, 35.2%; in the assay with OVCAR-8 ovarian, 33.2%. Further, the growth in the assay with OVCAR-5 ovarian is 81%; with OVCAR-4 ovarian it was -0.697% (active); in the assay with SK-OV-3 ovarian, 43%; in the assay with IGROV1 ovarian, 28.1%; in the assay with OVCAR-3 ovarian, 8.79% (active); in the assay on HS 578T breast, 79.3%. Besides, the growth in the assay with NCI/ADR-RES ovarian is 22.9%.
